Among the data in PubChem BioAssay (EPA / NIEHS) are outcome and AC50 values, retold here.

Each structure is given as a SMILES string. Active and inactive are the calls of the source. Rule for the calls: active = hit-call score of the fitted dose curve at least 0.9, where 1 is the maximum; inactive = score below 0.9.

Assay [1] can be described thus: ATG_E_Box_CIS: Attagene CIS-FACTORIAL HepG2 Assay for human Enhancer Box (E-box) (AID 2282936). The following applies: HepG2 E-box cis-reporter transcription, actives raise or lower the signal. In a few lines: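 Endogenous transcription factor activity was sensed in human HepG2 liver cells through transfected cis-promoter reporter units. After 24 h of dosing, total RNA was reverse-transcribed and reporter cDNA resolved by capillary electrophoresis.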

A short description of assay [2]: ATG_M_61_CIS: Attagene CIS-FACTORIAL HepG2 Assay for M61 Transcription Factor (Internal Marker) (AID 2282937). The following applies: HepG2 Attagene CIS-FACTORIAL M61 internal marker reporter; actives raise or lower the signal. The essentials:
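HepG2 cells transiently transfected with multiplexed cis-promoter reporter units reporting endogenous transcription factor activity, measured 24 h after dosing. Reporter mRNA quantified by RT-PCR and capillary electrophoresis; bidirectional fit against DMSO baseline.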

Assay [3] can be described thus: ATG_EGR_CIS: Attagene CIS-FACTORIAL HepG2 Assay for human Early Growth Response 1 (EGR1) (AID 2282938). The following applies: HepG2 Attagene CIS-FACTORIAL EGR reporter mRNA; actives raise or lower the signal. The essentials:
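HepG2 cells transiently transfected with cis-element-driven multiplexed reporter units, dosed for 24 h. EGR1-element reporter mRNA quantified by RT-PCR, 6-FAM labelling, HpaI digestion and capillary electrophoresis; bidirectional fit versus DMSO.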

Assay [4] in a line: ATG_M_19_CIS: Attagene CIS-FACTORIAL HepG2 Assay for M19 Transcription Factor (Internal Marker) (AID 2282939). The following applies: HepG2 Attagene CIS-FACTORIAL M19 internal marker reporter; actives raise or lower the signal. The essentials: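 Transfect HepG2 with MRTU reporter library → dose chemical, 24 h → isolate total RNA, reverse-transcribe with oligo(dT) → PCR, 6-FAM label, HpaI cut (2 h, 37 C) → capillary electrophoresis. Bidirectional fit vs DMSO.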

Assay [5] in a line: ATG_Ets_CIS: Attagene CIS-FACTORIAL HepG2 Assay for human Erythroblast Transformation Specific (ETS) (AID 2282941). The following applies: HepG2 ETS cis-reporter transcription, actives raise or lower the signal. In a few lines:
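Multiplexed reporter transcript profiling: HepG2, 24 h treatment, total RNA to cDNA, PCR, 6-FAM labelling, HpaI cut, capillary electrophoresis. Gain- or loss-of-signal fitted against DMSO.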

The target of assay [6] is Hepatocyte nuclear factor 3-beta (Homo sapiens) (UniProt Q9Y261). The assay is described as follows: ATG_FoxA2_CIS: Attagene CIS-FACTORIAL HepG2 Assay for human Forkhead box A2 (FOXA2) (AID 2282942). The following applies: HepG2 cis-reporter transcription factor activity, 24 h; actives raise or lower the signal. In a few lines:
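HepG2 transiently transfected with a multiplexed cis-promoter reporter library read endogenous FOXA2 activity. After 24 h compound exposure, reporter mRNA was quantified by RT-PCR, HpaI digestion and capillary electrophoresis. Bidirectional fit against DMSO.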

Assay [7] can be described thus: ATG_FoxO_CIS: Attagene CIS-FACTORIAL HepG2 Assay for human Forkhead box O (FoxO) (AID 2282943). The following applies: HepG2 Attagene cis-reporter, FoxO element, mRNA; actives raise or lower the signal. The essentials: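 24 h chemical exposure, HepG2 with transient cis-MRTU transfection. RNA extraction, oligo(dT) RT, reporter-specific PCR, primer-extension labelling, HpaI digestion, CE fragment analysis; bidirectional fit, DMSO baseline.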

A short description of assay [8]: ATG_GATA_CIS: Attagene CIS-FACTORIAL HepG2 Assay for human GATA Binding Protein (AID 2282944). The note with it: HepG2 GATA cis-element reporter, Attagene multiplex mRNA; actives raise or lower the signal. The essentials: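 Transient MRTU transfection, HepG2, 24 h compound exposure. Total RNA → oligo(dT) RT → PCR → 6-FAM primer extension → HpaI cut → CE. Bidirectional fit vs DMSO.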

The nature of assay [9]: ATG_GLI_CIS: Attagene CIS-FACTORIAL HepG2 Assay for human Zinc Finger Protein GLI1 (AID 2282945). The following applies: HepG2, Attagene cis-factorial reporter mRNA, GLI element; actives raise or lower the signal. The essentials: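 HepG2 cells transiently transfected with cis-promoter multiplexed reporter units report endogenous transcription factor activity. After 24 h chemical exposure, reporter mRNA was quantified by RT-PCR, 6-FAM labelling, HpaI digestion and capillary electrophoresis, with bidirectional fitting against DMSO.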

Chain of Hepatocyte nuclear factor 3-beta (Homo sapiens) (Q9Y261 whole entry, looked up): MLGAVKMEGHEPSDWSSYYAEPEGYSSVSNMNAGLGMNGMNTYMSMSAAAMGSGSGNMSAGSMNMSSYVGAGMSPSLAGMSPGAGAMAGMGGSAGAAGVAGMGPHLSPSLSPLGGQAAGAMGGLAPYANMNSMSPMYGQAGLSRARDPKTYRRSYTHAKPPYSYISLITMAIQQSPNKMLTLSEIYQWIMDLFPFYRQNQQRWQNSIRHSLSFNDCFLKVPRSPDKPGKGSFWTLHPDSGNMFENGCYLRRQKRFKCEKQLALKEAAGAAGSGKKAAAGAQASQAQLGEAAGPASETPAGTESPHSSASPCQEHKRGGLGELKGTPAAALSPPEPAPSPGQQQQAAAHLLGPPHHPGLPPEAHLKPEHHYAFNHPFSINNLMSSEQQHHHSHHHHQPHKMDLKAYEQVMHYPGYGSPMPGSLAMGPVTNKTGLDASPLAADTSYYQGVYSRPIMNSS

On to `O=c1[nH]c(=O)c2cn[nH]c2[nH]1`, for which the result in assay [1], in assay [2], in assay [3], in [4], in [5] and in assay [6] was inactive. Also, the compound was called inactive in assay [7], in [8] and in [9].
Consider `C=CCCCCCCCCCC`, for which the result in assay [1], in assay [2], in assay [3], in assay [4], in assay [5] and in assay [6] was inactive. Further, the outcome in assay [7], in assay [8] and in assay [9] was inactive.
For `O=C(CS)OCCOC(=O)CS`, in assay [1], the AC50 was 58.7 µM (active). Further, the result in [2], in [3], in assay [4], in [5], in assay [6] and in assay [7] was inactive. For the same compound, the compound was classed as inactive in assay [8] and in assay [9].
In the case of `CC(C)(C)OC(=O)c1ccc(O)cc1`, the result in assay [1], in [2], in assay [3], in [4], in assay [5] and in assay [6] was inactive. The call in assay [7], in assay [8] and in [9] was inactive.
Take `CCOC(=O)c1ccc(N)cc1`: the result in [1], in assay [2], in [3], in [4], in [5] and in assay [6] was inactive. Also, the result in assay [7], in [8] and in assay [9] was inactive.
Regarding `CCC1(C)NC(=O)NC1=O` (stereo not given), the outcome in assay [1], in [2], in [3], in assay [4], in assay [5] and in assay [6] was inactive. Besides, the compound was classed as inactive in assay [7], in [8] and in assay [9].
Consider `Cc1cccc(Nc2ccccc2)c1`, for which the result in assay [1], in assay [2], in assay [4], in assay [6], in assay [7] and in [8] was inactive. Further, the result in assay [9] was inactive. Further, the AC50 was 73.8 µM (active) in [3] and 154 µM (active) in assay [5].
Turning to `CC(CN=Cc1ccccc1O)N=Cc1ccccc1O` (stereo not given), the result in assay [1], in [2], in assay [3], in assay [4], in assay [5] and in assay [6] was inactive. Besides, the call in [7], in assay [8] and in assay [9] was inactive.
With `COc1ccc(OC)c(N=Nc2c(O)ccc3ccccc23)c1`, the result in assay [1], in [2], in assay [3], in [4], in [5] and in assay [6] was inactive. Further, the compound was called inactive in assay [7], in [8] and in assay [9].
In the case of `O=C(Nc1ccc2c(c1)Cc1ccccc1-2)C(F)(F)F`, the result in assay [1], in [2], in assay [3], in assay [4], in assay [5] and in [6] was inactive. For the same compound, the compound was called inactive in assay [7], in [8] and in assay [9].

The AC50 is the concentration at which the activity in the assay is half-maximal.
